The whole screen tested about 2,300 compounds, of which about 1,200 (52%) were called active. So high a share suggests a set chosen from earlier hits. This is one part of the list. Results with a measured potency or affinity are listed apart. A number with no mark means an inactive call. No rule for the calls is given here.

The results in this text go back to PubChem BioAssay AID435019 (Southern Research Specialized Biocontainment Screening …, 2010).

The assay is described as follows: mammalian cell cytotoxicity, dose response, cytotoxicity control for M. tuberculosis inhibitor project (AID 435019).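 Also: 0% = background wells and 100% = vehicle-treated cells; lower values mean fewer viable cells so more cytotoxicity.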 Conditions: cytotoxicity counter-screen; series mostly up to 40 µM; viability: at the top concentration. For orientation: A counterscreen serves to expose hits that act by an unwanted route or on another target.
By viability is commonly meant a read-out of living cells in per cent, often relative to untreated cells. `Cc1ccccc1Nc1nc(N)nc(COC(=O)c2ccc([N+](=O)[O-])o2)n1`: the “viability” value was 91.6%.

For the compound `Cc1ccc(Nc2nc(N)nc(CN3CCc4ccccc4C3)n2)cc1`, the “viability” value is 82.5%. The same measure for `CCOC(=O)CN(C#N)c1nc(N(C)C)nc(N(C)C)n1`: 98.9%; for `CN(C)N=Nc1nc[nH]c1C(N)=O`: 99.6%. The figure for `CCNc1nc(NCC)n2c(SC(C(=O)Nc3cc(C)ccc3C)c3ccccc3)nnc2n1` (stereo unspecified) is 87.6%.

With `Cn1cc(/C=C2\C(=O)NC(=O)N(c3ccccc3)C2=O)c2ccccc21`, the “viability” value was 95.5%. The figure for `CC(C)(Oc1ccc(Cl)cc1)C(=O)OCC(=O)N1CCN(c2ccccc2)CC1` is 89.3%. The same measure for `CC(C)Cn1c(N2CCN(C(=O)/C=C/c3ccccc3)CC2)nc2ccccc21`: 92.8%; for `CCN(CC)C(=O)Oc1ccc2c(=O)c(-c3ccc(OC)cc3)coc2c1`: 81.8%. The figure for `CN(C)C(=O)C1C2NC(=S)N(c3ccc(Cl)cc3)C1(C)Oc1ccc(Cl)cc12` (stereo unspecified) is 93.5%.

As for `COc1cc(NC(=O)C/C(C)=N/NC(=O)c2ccccn2)c(OC)cc1Cl`, the “viability” value is 91.8%. As for `O=c1oc2cc(O)ccc2c2ccccc12`, the “viability” value was 93.3%.

As to `Cc1ccc(-c2ccc(/C=N/c3ncn[nH]3)o2)cc1Cl`, the “viability” value was 94.2%. The same measure for `C=C(C)C1CC=C(C)/C(=N/NC(=O)CNc2ccc(OCC)cc2)C1` (stereo unspecified): 97.4%; for `CCCOC(=O)CSc1nc(N2CCOCC2)c2c(c1C#N)CC(C)(C)OC2`: 88.7%.

As for `O=C(c1ccc(C#Cc2ccccc2)o1)N1CCN(c2ccccn2)CC1`, the “viability” value was 95.5%. The same measure for `O=C(Oc1ccc(-c2cn3c(n2)SCC3)cc1)c1ccccc1`: 91.9%. The figure for `CC(=Nc1ccc(C)c(C)c1)C1=C(O)CSC1=O` is 103%. Take `Oc1ccccc1C=NC1=NN(c2cccc(C(F)(F)F)c2)CC1`: the “viability” value is 94%.

`Cc1nn(C(C)(C)C)c(NC(=O)c2ccc(Cl)cc2Cl)c1Br`: the “viability” value was 98.6%. The same measure for `O=C(O)c1ccccc1C(=O)NNc1ccc(Cl)cc1Cl`: 102%. The same measure for `O=C(C[n+]1cc(-c2ccc(Cl)cc2)n2c1CCC2)Nc1nc(-c2ccccc2)cs1`: 102%.

`COc1ccc(N=c2ssnc2Cl)cc1`: the “viability” value is 98.1%. With `O=C(CSc1cccc[n+]1[O-])c1cccs1`, the “viability” value is 94.3%.

Consider `O=C(OCC(=O)N1CCCc2ccccc21)c1ccc(S(=O)(=O)C(F)F)cc1`, for which the “viability” value is 98.4%. The same measure for `CCN(CC)CCN(C(=O)c1ccc(S(=O)(=O)N2CCCC2)cc1)c1nc2cc(C)cc(C)c2s1`: 82.7%; for `COc1cc(C(=O)N/N=C/c2cc([N+](=O)[O-])cs2)cc(OC)c1OC`: 57%. The figure for `Cc1ccc(CN2CCN(Cc3ccc(-n4cccn4)cc3C)CC2CCO)cc1` (stereo unspecified) is 94.7%; for `COc1ccc(N=C/C=C2/C=C(c3ccccc3)OC(C)(C)O2)cc1` it is 90.1%; for `N#CC(C#N)=C(N)CSc1cccc[n+]1[O-]` it is 98.7%. The figure for `CCOc1ccc(-c2nn3c(-c4ccccc4)nnc3s2)cc1` is 94.3%; for `CCOc1ccc(N=C(NC#N)SCC(=O)NC2CC2)cc1` it is 96.3%. As to `COc1ccc(Cc2nnc(SCC(=O)N(c3ccccc3)C(C)C)n(N)c2=O)cc1`, the “viability” value is 88.1%.

As to `CC(C)Oc1ccc(NC(=O)Oc2ccccc2)cc1`, the “viability” value was 98.2%. The same measure for `CC(c1nc2ccccc2c(=O)[nH]1)N(C)CCOc1ccc(Cl)cc1` (stereo unspecified): 94.2%; for `CCOC(=O)C1CCN(C(=O)c2ccc3c(c2)NC(=O)/C(=C/c2ccccc2)S3)CC1`: 90%; for `CN(C)c1ccc(CNc2nc(-c3ccccc3)nn2S(C)(=O)=O)cc1`: 97.1%.

For the compound `Nc1ccc(N=Nc2ccccc2)c(N)n1`, the “viability” value is 80.2%. The same measure for `C#CCOC(=O)/C(=C/c1ccc(F)cc1)NC(C)=O`: 96.9%; for `Cc1ccc(C(=O)C[n+]2cc(-c3ccc(C)cc3)n3c2CCCCC3)cc1`: 87.2%; for `COc1ccc(-n2c(-c3ccc(Cl)cc3)c[n+]3c2CCc2ccccc2-3)cc1`: 89.3%. The same measure for `O=C(CN1CCN(Cc2ccc(Cl)cc2)CC1)N/N=C/C=C/c1ccccc1[N+](=O)[O-]`: 90%; for `O=S(=O)(Nc1ccc2[nH]ncc2c1)c1ccccc1Cl`: 91.5%. The figure for `CC(C)(C)C1CCc2nc(NC(=O)Cc3cn4ccsc4n3)sc2C1` (stereo unspecified) is 82.1%. As for `COC(=O)[C@H](CCSC)NC(=O)N1CCN(c2cccc(C(F)(F)F)c2)CC1`, the “viability” value was 94.1%. The figure for `O=C(NNC1CC(=O)N(c2ccc(Br)cc2)C1=O)c1ccccn1` (stereo unspecified) is 99%; for `Cc1cc2c(cc1C)/C(=N/NC(=O)c1ccccn1)CCC2` it is 81%. The figure for `Cc1nn(-c2ccccc2)c(Cl)c1C(=O)Nc1nnc(C2CCCCC2)s1` is 82.8%; for `Cc1nn(-c2ccccc2)c(Cl)c1/C=C/C(=O)c1ccccc1` it is 80.3%. The same measure for `Cc1cccc(C)c1OCCCCc1c(C)n[nH]c1C`: 91.1%; for `COC(=O)CCc1sc(Nc2ccc(Br)cc2)nc1-c1ccc(OC)cc1`: 86.9%; for `COC(=O)c1cc(-c2cccc(OC)c2)on1`: 90.3%.

Regarding `COc1cccc(NC(=O)CNC(=O)Cn2cnc3sc4c(c3c2=O)CCCC4)c1`, the “viability” value is 90.4%. The same measure for `CCNC(=S)NN=C1c2ccccc2-c2ccccc21`: 80.4%; for `Cn1/c(=N/NC(=O)c2cccc(OC(F)F)c2)sc2ccccc21`: 85.7%; for `CC(OC(=O)COc1ccc(Nc2ccccc2)cc1)C(=O)N(C)c1ccccc1` (stereo unspecified): 89.2%.

Regarding `C[n+]1c(-c2ccccc2)cc(CCCCc2cc(-c3ccccc3)[n+](C)c(-c3ccccc3)c2)cc1-c1ccccc1`, the “viability” value is 86.5%. The same measure for `CC1CC(C)CN(C(=O)C2CCC(CNc3c(N4CCCCC4)c(=O)c3=O)CC2)C1` (stereo unspecified): 94.5%. The same measure for `CCC(C)c1ccc2oc(-c3ccc(NC(=O)c4ncn[nH]4)cc3)nc2c1` (stereo unspecified): 96.7%. The figure for `CCC1CSC(Nc2ccc(C(=O)/C=C/c3cccc(C)c3)cc2)=N1` (stereo unspecified) is 86.8%; for `CC(/C=C/C=C/c1ccccc1)=N\NC(=O)c1cccnc1` it is 80.9%; for `CCOC(=O)COc1cc([N+](=O)[O-])cc2cccnc12` it is 93.1%.

For `O=C(c1ccccc1)c1c[nH]c(C(=O)NNc2ccccc2)c1`, the “viability” value is 88.7%. The same measure for `COc1ccc(Cc2nc3ccc(C(=O)NCCCSC)cc3o2)cc1OC`: 86.8%. The same measure for `Cc1ncc(C23CC4CC(CC(C4)C2)C3)[nH]1`: 90.1%; for `COc1cc(/C=C2\C(=O)NN(c3ccc(C)cc3)C2=O)cc([N+](=O)[O-])c1O`: 94.7%.

As for `CC(C)(C)NC(=O)COC(=O)c1cc(Br)ccc1Cl`, the “viability” value is 99.8%. The same measure for `Cc1nonc1OCCNCCNc1ccc([N+](=O)[O-])c2cccnc12`: 85.1%; for `O=C1C(Br)=Cc2cccc3cccc1c23`: 92.4%. The same measure for `C=C[C@]1(C)C[C@@H](OC(=O)CSCCN(CC)CC)[C@]2(C)C(C)CC[C@]3(CCC(=O)[C@H]32)[C@@H](C)[C@@H]1O` (stereo partly specified): 83.2%; for `Cc1noc(C)c1COc1ccc(C(=O)OCC(=O)NC23CC4CC(CC(C4)C2)C3)cc1`: 92%.

On to `O=Cc1ccc(-c2ccc(Cl)cc2Cl)[nH]1`, for which the “viability” value was 89.3%. The figure for `O=C(N[C@H]1CCC(=O)N(CCSc2ccc(Br)cc2)CC1)OCc1ccccc1` is 81.7%; for `CN(C(=O)COC(=O)c1sc2ccccc2c1Cl)C1CCCCC1` it is 102%; for `N#CCCN(C(=O)COC(=O)CCc1c[nH]c2ccccc12)c1ccc(F)cc1` it is 98.1%. The same measure for `COc1ccc(OC)c(C(=O)NC(CC(N)=O)c2ccc(NCc3ccc(F)c(F)c3)c([N+](=O)[O-])c2)c1` (stereo unspecified): 91.3%; for `O=[N+]([O-])c1cn(-c2nc(-c3ccco3)cc(C(F)(F)F)n2)cn1`: 92.9%; for `CC(C)(O)C#Cc1ccc(C(=O)Nc2ccc3c(c2)OCO3)s1`: 98.5%. For `CC1(C)OC(=O)C(=Cc2ccc[nH]2)C(=O)O1`, the “viability” value is 93.5%. The same measure for `Cc1ccccc1Cn1cc(NC(=O)c2noc(C(C)C)c2[N+](=O)[O-])cn1`: 99.4%; for `Cc1ccc(C2=NCCn3c2c2ccccc2[n+]3[O-])cc1`: 95.3%. For the compound `O=S(=O)(c1ccc(Oc2ccc3oc4ccccc4c3c2)nc1)N1CCCC1`, the “viability” value is 90.8%. The same measure for `O=c1[nH][nH]c(-c2ccccc2O)c1C(C[N+](=O)[O-])c1cccc(Cl)c1` (stereo unspecified): 94.3%. For the compound `Cc1ccc(C(=O)n2c(N)nc3ccccc32)cc1`, the “viability” value was 87%. Consider `Cc1ccc(NCCC(=O)c2ccc(Br)cc2)cc1`, for which the “viability” value is 93.9%. Regarding `COc1ccc(N/C=C/c2nc(SC)nnc2C)cc1`, the “viability” value is 92.8%.

In the case of `O=C(c1cc([N+](=O)[O-])ccc1N1CCOCC1)N1CCN(S(=O)(=O)c2cc(Cl)ccc2Cl)CC1`, the “viability” value was 88.9%.

Regarding `COc1ccc(N2CCN(C(=O)c3cc4c(C)nc5ccccc5c4o3)CC2)cc1`, the “viability” value is 88.9%. The figure for `CN(CC(=O)Nc1ccc(OC(F)(F)F)cc1)C(=O)/C=C/c1cc2c(cc1[N+](=O)[O-])OCO2` is 85.5%. The figure for `CC(=O)c1ccc(NC(=O)c2cc(CC(C)C)on2)cc1` is 96.5%; for `CCOC(=O)CSc1nc(N)c(C(=O)Nc2ccc(N(C)C)cc2)s1` it is 94.7%; for `CCOc1ccc(NC(=O)N(C2CCCCC2)C(C)c2ccncc2)cc1` (stereo unspecified) it is 92.1%. Turning to `CCCc1ccc(OCc2ccccc2)c2c(=O)cc(C(=O)OCC)oc12`, the “viability” value was 99.7%.

As to `O=C(Nc1cccnc1Cl)c1cc(-c2ccco2)on1`, the “viability” value was 98.9%. For the compound `Cc1cc(C)n(-c2ccc(C(=O)Oc3ccc4c(c3)OCO4)cc2)n1`, the “viability” value was 101%. The same measure for `COc1ccc(-c2nsc3c(N4CCCCC4C)ncnc23)cc1` (stereo unspecified): 88.7%; for `Cc1ccc(N/C=C2\C(=O)C3(C)CCC2C3(C)C)cc1C` (stereo unspecified): 99.7%; for `COc1ccccc1OC(=O)c1ccc(S(=O)(=O)N(C)C)cc1`: 98.2%. The figure for `O=C(CCC(=O)OCc1ccc(C(=O)Oc2ccc(Cl)cc2)cc1)Nc1ccccc1` is 86.8%; for `CSc1ccc(CNC(=O)c2ccc(NC(=O)C3=CSCCO3)cc2)cc1` it is 87.8%. The figure for `CCC1(c2ccccc2)NC(=O)N(CC(=O)Nc2ccc(S(=O)(=O)NC3=NCCCCC3)cc2)C1=O` (stereo unspecified) is 104%; for `CC(=O)/C(=N\Nc1ccc(C)cc1)N1CCOCC1` it is 86.2%; for `O=[N+]([O-])c1ccc(CN2CCN(c3ccc(Cl)cc3)CC2)o1` it is 100%. Take `CCOC(=O)C1CCN(CC(O)COc2ccc(C(C)(C)CC)cc2)CC1` (stereo unspecified): the “viability” value was 89.2%.

Consider `C[N+](C)(CCCCCC[N+](C)(C)CCCN1C(=O)c2cccc3cccc(c23)C1=O)CCCN1C(=O)c2cccc3cccc(c23)C1=O`, for which the “viability” value is 96.7%.

For `O=C(c1ccccc1)c1nn(-c2ccc(Cl)cc2)cc1C(=O)c1cc2ccccc2oc1=O`, the “viability” value was 82.4%.
